The first assay concerns the target LAMB4. Briefly: pooled miR-30 sensor sort-seq; sequence = guide strand. The settings on record: shRNA.
Regarding TTGACTTTTAAGAATTTCCCAG, the sensor-assay potency score (higher = more potent) is -0.128.
Consider TATTTTGACAAGTTCATCGGTT, for which the sensor-assay potency score (higher = more potent) amounted to 0.404.
On the same count and under the same terms, then TTTAGCTGCATGATTTGTCTTC, with -0.0764; and TTCAACACAGTTGTGAAGCTGA, with 0.732; and TTTGTCTTCTAACAGAGTCATG, with -1.42.
Still for that read-out and setting: to TTGCTCTTTCTATTGTATCTTT belongs -0.796.

The target in a further assay is LAMC1. The assay is described as above. The settings on record: shRNA.
TTTGCAATTACACACCAGCTTA yielded a sensor-assay potency score (higher = more potent) of -0.786.
With TTCTTTTGGACAGCGCTCGCGA, the sensor-assay potency score (higher = more potent) was -0.297.
For TCGTTCTTCATACACTCGCTTG, the sensor-assay potency score (higher = more potent) was -1.26.
For the sequence TTGTCTTTGCAAACACATCTTC, the sensor-assay potency score (higher = more potent) was -0.117.
In the case of TAGGACTTGAGAACTTTGGGAT, the sensor-assay potency score (higher = more potent) is 0.474.
Still for that read-out and setting: then TTGACTTCAAGTTCCTTCCCTC, with 0.467; and TACATTTACATCTGCCACCTAC, with -0.06; and TTCGCTTGTTCATACTTCCTAT, with 0.107.
Take TATGAGACTCTCTAATTCCTGG: the sensor-assay potency score (higher = more potent) is -0.463.
In turn, TTCATCAGTACACAAGGCCTGC gave a sensor-assay potency score (higher = more potent) of -0.475.
For the sequence TTCCTTTAGTCTATCCTCGAAG, the sensor-assay potency score (higher = more potent) was -0.66.
Still for that read-out and setting: to TTCAATATTACATTCATCTATG belongs -0.485.

A further assay deals with LANCL2. The description is as above. Conditions: shRNA.
TGATTCTTGGCAGACAACCGAT showed a sensor-assay potency score (higher = more potent) of -0.954.
AATCACATCGCTACACTCCATG gave a sensor-assay potency score (higher = more potent) of -1.26.
The same measure, in the same setting: to TTTAATTTTGGTCTGGATCCGT belongs 0.159; to TTTTGTGACACATTCCTGGGAC, 0.967; to TTTCAAGTACTTCTCCTCCTTA, -0.0935.
Same read-out and setting: then AATAATAGCATTGACTACCTCT, with 0.441; and AAGTTTTGTGACACATTCCTGG, with 0.068; and TTTCTGTCAAGGTTTCTTGGTC, with -0.185.
As to TAATAGCTGACTCACACACGGT, the sensor-assay potency score (higher = more potent) was -0.857.
With TTTCTTGGTCCACTTTTGCTGC, the sensor-assay potency score (higher = more potent) is -1.18.
For the sequence TATGAAATTATGAATGATCTTC, the sensor-assay potency score (higher = more potent) was determined as 0.142.
TTAACATATAGTAAATTCCAGC had a sensor-assay potency score (higher = more potent) of -0.758.

The next assay deals with LARP1B. The assay is described as above. The settings on record: shRNA.
Turning to TTCTTCTGAAGAACATAGCTGA, the sensor-assay potency score (higher = more potent) is 0.273.
With TGAAACATCAAATAACTTCTGA, the sensor-assay potency score (higher = more potent) stood at 0.226.
Same read-out and setting: then TGATCTTACAACATCTAAGTGG, with -0.00509; and TAAATGTGTTTTTTCGTCCTAT, with 0.39; and TAGGATCTTGTAACCTAGGTGT, with 0.016.
On the same count and under the same terms, to TTTCTTGACTCTCTGATCTTAC belongs -0.67.
For the sequence TTCTACTTCTGTGCTATCCTTC, the sensor-assay potency score (higher = more potent) was determined as 0.509.
Same read-out and setting: to TAGACTGTGTCTTAGATTGAGA belongs -0.454.
TTTATTGAAGTGATCTCTGAGG came in with a sensor-assay potency score (higher = more potent) of -0.332.
TATCTCGCTTCCAACTTCGTGT returned a sensor-assay potency score (higher = more potent) of -0.146.

The record behind these values is the OligoGym collection.
Also: reference of the scale not given here.
